Assay [1] in a line: qHTS assay to identify small molecule antagonists of the glucocorticoid receptor (GR) signaling pathway - cell viability counter screen (AID 720693). Also: nearly all actives have a fitted effect of over 55% in size. For orientation: qHTS replaces the single test concentration by a dilution series.
Assay [2] is described as follows: qHTS assay for identifying genotoxic compounds that show differential cytotoxicity against isogenic chicken DT40 cell lines with known DNA damage response pathways - wild type cell line (AID 743012). Also: nearly all actives have a fitted effect of over 60% in size. Also: potency is read from the fitted curve at half-maximal effect. The essentials: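 Cytotoxicity in repair-proficient parental chicken DT40 cells serves as the comparator for Rad54/Ku70- and Rev3-deficient lines. Cells were exposed to compounds for 40 h at 37 C/5% CO2, and ATP-based luminescence (CellTiter-Glo) measured viability.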

A short description of assay [3]: qHTS assay for identifying genotoxic compounds that show differential cytotoxicity against isogenic chicken DT40 cell lines with known DNA damage response pathways - Rad54/Ku70 mutant cell line (AID 743015). Also: nearly all actives have a fitted effect of over 60% in size. Also: potency is read from the fitted curve at half-maximal effect.
Assay [4] can be described thus: qHTS assay to identify small molecule antagonists of the androgen receptor (AR) signaling pathway - cell viability counter screen (AID 743033; also: nearly all actives have a fitted effect of over 45% in size).
Assay [5] is described as follows: qHTS assay to identify small molecule antagonists of the androgen receptor (AR) signaling pathway using the MDA cell line - cell viability counter screen (AID 743041; also: nearly all actives have a fitted effect of over 45% in size). Summed up:
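Using the breast carcinoma line MDA-kb2 AR-luc, test chemicals were co-incubated with R1881 for 16 h; CellTiter-Fluor reagent, added at 15.5 h, provided a fluorescence measure of live cells.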

A short description of assay [6]: qHTS assay to identify small molecule antagonists of the thyroid receptor (TR) signaling pathway - cell viability counter screen (AID 743064). Also: nearly all actives have a fitted effect of over 50% in size. Also: potency is read from the fitted curve at half-maximal effect. The essentials:
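GH3.TRE-Luc cells, 4 h pre-plating; cpd + T3 1 nM final; 37 °C 23.5 h; CellTiter-Fluor 30 min; fluorescence read.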

The target of assay [7] is Androgen receptor (Homo sapiens) (UniProt P10275). Briefly: qHTS assay to identify small molecule agonists of the androgen receptor (AR) signaling pathway (AID 743036; active = well fitted activation curve with a large enough effect in the signal ratio in the repeat runs, with a control signal flat, not every such curve was filed as active; the % refers to the signal ratio). The essentials:
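AR-bla HEK293 cells, 2,000/well; 4 h preincubation 37C/5% CO2; compound (DMSO) 16 h at 37C; LiveBLAzer B/G FRET substrate 2 h RT; fluorescence intensity read-out.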

Assay [8] shares this target. Briefly: qHTS assay to identify small molecule agonists of the androgen receptor (AR) signaling pathway using the MDA cell line (AID 743040; also: nearly all actives have a fitted effect of over 20% in size). Summed up: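 Stable MMTV-luciferase reporter in MDA-kb2 cells; note the promoter carries GR as well as AR response elements. 16 h compound treatment, 37C, 0% CO2; ONE-Glo luminescence endpoint.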
Assay [9] has the same target. Briefly: qHTS assay to identify small molecule antagonists of the androgen receptor (AR) signaling pathway (AID 743035; active = well fitted inhibition curve with a large enough effect in the signal ratio in the repeat runs, not every such curve was filed as active; the % refers to the signal ratio). The essentials: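 Steps: seed AR-UAS-bla GripTite HEK293 cells, incubate 4 h at 37C; pin in test compound, then add agonist R1881; incubate 16 h at 37C; add LiveBLAzer B/G FRET substrate, 2 h at room temperature; read fluorescence.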
A short description of assay [10]: qHTS assay for identifying genotoxic compounds that show differential cytotoxicity against isogenic chicken DT40 cell lines with known DNA damage response pathways - Rev3 mutant cell line (AID 743014). Also: nearly all actives have a fitted effect of over 55% in size. Also: potency is read from the fitted curve at half-maximal effect.

“And” between values parts separate entries of the source, which are not always exact repeats. Equal entries are not always repeated. Records with an inconclusive call do not appear. The source made the active and inactive calls. Unless noted, calls follow the shape of the dose curve; as a rule, active = well fitted curve in the direction sought with a large enough effect in the repeat runs; inconclusive = weak or mixed curves; inactive = no such curve, though single readings can be large; an effect the other way counts as inactive or inconclusive.

Androgen receptor (Homo sapiens), sequence (P10275 whole entry, looked up): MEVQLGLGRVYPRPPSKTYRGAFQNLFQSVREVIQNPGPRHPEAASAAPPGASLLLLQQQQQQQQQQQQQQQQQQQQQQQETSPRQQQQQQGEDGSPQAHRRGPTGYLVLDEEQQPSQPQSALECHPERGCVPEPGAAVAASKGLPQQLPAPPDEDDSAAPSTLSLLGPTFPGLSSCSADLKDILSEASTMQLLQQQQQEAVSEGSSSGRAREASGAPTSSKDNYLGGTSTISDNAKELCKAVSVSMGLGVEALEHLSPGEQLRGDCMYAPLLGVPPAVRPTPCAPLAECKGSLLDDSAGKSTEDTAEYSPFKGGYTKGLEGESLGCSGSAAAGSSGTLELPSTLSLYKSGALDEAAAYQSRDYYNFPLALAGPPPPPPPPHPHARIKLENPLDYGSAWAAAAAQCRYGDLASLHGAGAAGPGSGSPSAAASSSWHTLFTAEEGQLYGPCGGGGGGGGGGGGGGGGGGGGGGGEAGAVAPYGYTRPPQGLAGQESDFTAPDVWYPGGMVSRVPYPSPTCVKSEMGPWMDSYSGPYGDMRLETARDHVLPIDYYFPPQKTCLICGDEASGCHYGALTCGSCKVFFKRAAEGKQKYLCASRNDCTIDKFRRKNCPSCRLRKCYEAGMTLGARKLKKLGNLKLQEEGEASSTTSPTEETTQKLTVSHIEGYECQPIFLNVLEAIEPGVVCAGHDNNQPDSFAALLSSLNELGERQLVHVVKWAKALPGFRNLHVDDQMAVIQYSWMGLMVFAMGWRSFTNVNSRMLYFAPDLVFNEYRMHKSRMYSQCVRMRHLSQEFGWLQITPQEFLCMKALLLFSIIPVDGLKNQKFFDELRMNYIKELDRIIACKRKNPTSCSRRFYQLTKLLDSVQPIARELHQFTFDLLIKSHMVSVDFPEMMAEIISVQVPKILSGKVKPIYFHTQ

With `CC(=O)c1cnccn1`, the compound was called inactive in assay [1] and in assay [4]. Also, the Potency entry in assay [2], in assay [3], in assay [5] and in assay [6] was “inactive” in each case.

Take `CNC(=O)Nc1ccc(Cl)c(Cl)c1`: the result in [1], in assay [4] and in assay [7] was inactive. Moreover, the Potency result in [2], in [8], in [5] and in assay [6] was “inactive” in each case.

As for `CCC(C)(CCCC(C)C)OC(C)=O` (centres undefined), the result in [1] and in assay [4] was inactive. Besides, the Potency entry in assay [2], in [3], in [5] and in assay [6] was “inactive” throughout.

As for `CCCCCCCCCC[N+](C)(C)[O-]`, the compound was classed as inactive in [1] and in [4]. Further, the Potency in [2] was 24.3 µM (active). The Potency entry in [9], in assay [8], in assay [5] and in [6] was “inactive” in each case.

For `Nc1ccncc1N`, the compound was classed as inactive in assay [1] and in assay [4]. The Potency result in assay [2], in [3], in assay [5] and in assay [6] was “inactive” each time.

As to `CCCc1nn(C)c2c(=O)[nH]c(-c3cc(S(=O)(=O)N4CCN(C)CC4)ccc3OCC)nc12`, the compound was called inactive in assay [1] and in assay [4]. Further, the Potency result in [2], in assay [3], in [5] and in assay [6] was “inactive” in each case.

As to `CCCO[Si](OCCC)(OCCC)OCCC`, the compound was classed as inactive in assay [1] and in [4]. Also, the Potency entry in [2], in [3], in assay [5] and in assay [6] was “inactive” in each case.

For the compound `CC(C)(C)OC(=O)c1cccc(N)c1`, the result in assay [1] and in [4] was inactive. For the same compound, the Potency result in [2], in assay [3], in assay [5] and in [6] was “inactive” each time.

With `CC(C)(N)C#N`, the call in [1] and in [4] was inactive. The Potency entry in assay [2], in [3], in assay [5] and in assay [6] was “inactive” throughout.

Consider `[Ca+2]`, for which the call in [1] and in [4] was inactive. Also, the Potency entry in assay [2], in [3], in assay [5] and in assay [6] was “inactive” each time.

Regarding `CC(C)C[C@@H](N)C(=O)O`, the result in [1] and in [4] was inactive. The Potency entry in assay [2], in [3], in assay [5] and in assay [6] was “inactive” each time.

For the compound `CC(=O)OCC(=O)[C@@]1(O)[C@H](C)C[C@H]2[C@@H]3CCC4=CC(=O)C=C[C@]4(C)[C@@]3(F)[C@@H](O)C[C@@]21C`, the compound was classed as inactive in assay [1] and in assay [4]. Besides, the Potency result in assay [2], in assay [3], in [5] and in assay [6] was “inactive” each time.

`CC(N)C12CC3CC(CC(C3)C1)C2` (centres undefined): the result in assay [1] and in assay [4] was inactive. Moreover, the Potency result in assay [2], in [3], in [5] and in assay [6] was “inactive” each time.

As for `C=CC(C)(CCC=C(C)C)OC(=O)CC` (centres undefined), the compound was called inactive in assay [1] and in [4]. Besides, the Potency result in assay [2], in assay [3], in assay [5] and in assay [6] was “inactive” throughout.

With `N[C@@H](CCC(=O)O)C(=O)O`, the outcome in assay [1] and in assay [4] was inactive. Besides, the Potency entry in [2], in [3], in [5] and in [6] was “inactive” throughout.

As for `CC[C@H]1OC(=O)[C@H](C)[C@@H](O[C@H]2C[C@@](C)(OC)[C@@H](O)[C@H](C)O2)[C@H](C)[C@@H](O[C@@H]2O[C@H](C)C[C@H](N(C)C)[C@H]2O)[C@](C)(OC)C[C@@H](C)C(=O)[C@H](C)[C@@H](O)[C@]1(C)O`, the result in assay [1] and in [4] was inactive. The Potency result in [10], in [3], in assay [5] and in assay [6] was “inactive” throughout.

As to `O=S(=O)(O)c1cccc2c(S(=O)(=O)O)cccc12`, the outcome in [1] and in assay [4] was inactive. Besides, the Potency entry in assay [2], in assay [3], in assay [5] and in assay [6] was “inactive” throughout.

For `CC[N+](CC)(CC(=O)Nc1c(C)cccc1C)Cc1ccccc1` (tested in a mixture with another compound), the compound was called inactive in assay [1] and in assay [4]. For the same compound, the Potency in [10] is 16 µM (active). For the same compound, the Potency entry in assay [3], in assay [5] and in assay [6] was “inactive” in each case.

Turning to `Cc1ncc([C@@H](CCCCCCc2ccc3c(n2)NCCC3)CC(=O)O)cn1`, the outcome in assay [1] and in [4] was inactive. Besides, the Potency result in [2], in [3], in [5] and in assay [6] was “inactive” throughout.

For the compound `CCOC(=O)c1ccccc1`, the result in assay [1] and in [4] was inactive. For the same compound, the Potency entry in assay [2], in [5] and in assay [6] was “inactive” in each case.

With `Nc1ccn([C@@H]2O[C@H](CO)[C@@H](O)C2O)c(=O)n1` (some centres undefined), the compound was classed as inactive in [1] and in assay [4]. For the same compound, the Potency was 298 nM (active) and 193 nM (active) in [2]; 376 nM (active) and 172 nM (active) in assay [3]; 531 nM (active) and 486 nM (active) in [6]. Further, the Potency result in assay [5] was “inactive”.

For the compound `O=C(c1ccccc1O)c1ccccc1O`, the call in [1] and in assay [4] was inactive. Besides, the Potency entry in assay [2], in assay [8] and in assay [5] was “inactive” in each case.

As for `C=CCCCCCCCCC(=O)OCC`, the compound was called inactive in assay [1] and in assay [4]. In addition, the Potency entry in [2], in assay [3], in assay [5] and in assay [6] was “inactive” throughout.

Turning to `CCC(C(=O)NC(=O)NC(C)=O)c1ccccc1` (centres undefined), the call in assay [1] and in [4] was inactive. The Potency result in assay [2], in [3], in assay [5] and in [6] was “inactive” throughout.

Regarding `CCCC(C)C(=O)OCC` (centres undefined), the compound was called inactive in assay [1] and in assay [4]. Further, the Potency result in assay [2], in assay [3], in [5] and in assay [6] was “inactive” in each case.

For the compound `CNCCO`, the result in [1] and in assay [4] was inactive. In addition, the Potency result in assay [2], in assay [3], in assay [5] and in [6] was “inactive” each time.

`COc1cc(C(=O)NCc2ccc(OCCN(C)C)cc2)cc(OC)c1OC`: the outcome in [1] was inactive. The Potency result in assay [2], in assay [3], in [5] and in assay [6] was “inactive” throughout.

As for `COc1c(N2CCNC(C)C2)c(F)cc2c(=O)c(C(=O)O)cn(C3CC3)c12` (centres undefined), the outcome in assay [1] and in assay [4] was inactive. Further, the Potency result in [2], in assay [3], in [5] and in assay [6] was “inactive” throughout.

Turning to `COc1ccnc(CS(=O)c2nc3cc(OC(F)F)ccc3[nH]2)c1OC` (centres undefined), the compound was called inactive in assay [1] and in assay [4]. The Potency result in [2], in [3], in [5] and in [6] was “inactive” each time.

On to `CC1(C)[C@@H]2CC[C@@]1(C)[C@H](O)C2`, for which the compound was called inactive in assay [1] and in assay [4]. Besides, the Potency entry in assay [2], in [3], in assay [5] and in assay [6] was “inactive” in each case.

Values taken from PubChem BioAssay (Tox21).
